One sequence from publication PMC7862700, “An all-to-all approach to the identification of sequence-specific readers for epigenetic DNA modifications on cytosine” can be followed below.

What all share (test): DAPPL (digital affinity profiling via proximity ligation, sequencing); 10 mM Tris-HCl pH 7.5, 50 mM NaCl, 1 mM DTT, 4% glycerol, room temperature, 30 min; GST-TFs on glutathione beads, 16-mer random dsDNA library, 0.1% formaldehyde crosslink after washing; high values mean tight binding
The target of one experiment is T1, FLI1 (Homo sapiens, UniProt Q01543 1-452).
T1 sequence: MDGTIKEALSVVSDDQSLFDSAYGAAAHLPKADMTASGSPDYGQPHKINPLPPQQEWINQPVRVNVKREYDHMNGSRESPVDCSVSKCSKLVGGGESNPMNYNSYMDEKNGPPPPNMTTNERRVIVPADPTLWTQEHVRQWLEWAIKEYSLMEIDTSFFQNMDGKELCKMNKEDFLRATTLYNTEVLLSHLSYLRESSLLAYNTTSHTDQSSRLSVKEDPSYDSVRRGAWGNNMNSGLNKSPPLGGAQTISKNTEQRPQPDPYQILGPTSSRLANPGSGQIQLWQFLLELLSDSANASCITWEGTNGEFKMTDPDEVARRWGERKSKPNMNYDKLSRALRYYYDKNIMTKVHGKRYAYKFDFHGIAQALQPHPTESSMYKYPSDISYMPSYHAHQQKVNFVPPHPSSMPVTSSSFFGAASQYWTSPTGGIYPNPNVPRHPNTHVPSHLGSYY
Conditions: protein: recombinant; tags: N-terminal GST; dsDNA, one strand shown. Put shortly:
(§1)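 Human transcription factors were made in yeast as GST fusions, captured on glutathione beads and barcoded with DNA. With a tag-only sample included, the pool was incubated with 200 nmole of a random double-stranded 16-mer DNA library in Tris/NaCl/DTT/glycerol buffer at room temperature for 30 min, then crosslinked with 0.1% formaldehyde after washing, ligated by proximity, amplified and sequenced. For binding signal, each hexamer's read frequency for a factor is divided by its frequency for the tag-only sample.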

Another experiment deals with T2, ELK1 (Homo sapiens, UniProt P19419 1-428).
T2 sequence: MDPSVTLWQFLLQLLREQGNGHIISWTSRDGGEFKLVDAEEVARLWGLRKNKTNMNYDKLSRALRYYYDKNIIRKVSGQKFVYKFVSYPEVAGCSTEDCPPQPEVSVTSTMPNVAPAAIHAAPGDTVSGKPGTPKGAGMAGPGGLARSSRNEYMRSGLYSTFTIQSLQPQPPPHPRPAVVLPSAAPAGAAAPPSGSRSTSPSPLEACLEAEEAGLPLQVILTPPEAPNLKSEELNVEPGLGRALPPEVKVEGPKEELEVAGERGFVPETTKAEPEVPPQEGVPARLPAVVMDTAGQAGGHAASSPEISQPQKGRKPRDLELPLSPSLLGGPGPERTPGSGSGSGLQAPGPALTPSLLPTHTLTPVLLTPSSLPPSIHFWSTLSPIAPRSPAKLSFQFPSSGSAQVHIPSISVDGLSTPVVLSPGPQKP
Conditions: protein: recombinant; tags: N-terminal GST; dsDNA, one strand shown. In a few lines:
as §1

Another experiment has as its target T3, GABPA (Homo sapiens, UniProt Q06546 1-454).
T3 sequence: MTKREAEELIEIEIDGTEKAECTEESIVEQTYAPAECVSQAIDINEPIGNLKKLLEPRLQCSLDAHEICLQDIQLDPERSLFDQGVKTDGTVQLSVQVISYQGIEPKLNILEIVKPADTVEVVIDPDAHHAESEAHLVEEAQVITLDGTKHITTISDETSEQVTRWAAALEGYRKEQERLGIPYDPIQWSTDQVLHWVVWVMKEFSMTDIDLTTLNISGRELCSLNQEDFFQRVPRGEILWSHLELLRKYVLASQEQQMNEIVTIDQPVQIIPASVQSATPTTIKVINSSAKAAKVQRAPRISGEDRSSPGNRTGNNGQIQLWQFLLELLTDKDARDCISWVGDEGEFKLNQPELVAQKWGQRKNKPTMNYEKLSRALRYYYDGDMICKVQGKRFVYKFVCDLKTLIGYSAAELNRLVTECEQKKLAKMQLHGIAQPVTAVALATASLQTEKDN
Conditions: protein: recombinant; tags: N-terminal GST; dsDNA, one strand shown. In a few lines: as §1

The target of another experiment is T4, ERG (Homo sapiens, UniProt P11308 1-479).
T4 sequence: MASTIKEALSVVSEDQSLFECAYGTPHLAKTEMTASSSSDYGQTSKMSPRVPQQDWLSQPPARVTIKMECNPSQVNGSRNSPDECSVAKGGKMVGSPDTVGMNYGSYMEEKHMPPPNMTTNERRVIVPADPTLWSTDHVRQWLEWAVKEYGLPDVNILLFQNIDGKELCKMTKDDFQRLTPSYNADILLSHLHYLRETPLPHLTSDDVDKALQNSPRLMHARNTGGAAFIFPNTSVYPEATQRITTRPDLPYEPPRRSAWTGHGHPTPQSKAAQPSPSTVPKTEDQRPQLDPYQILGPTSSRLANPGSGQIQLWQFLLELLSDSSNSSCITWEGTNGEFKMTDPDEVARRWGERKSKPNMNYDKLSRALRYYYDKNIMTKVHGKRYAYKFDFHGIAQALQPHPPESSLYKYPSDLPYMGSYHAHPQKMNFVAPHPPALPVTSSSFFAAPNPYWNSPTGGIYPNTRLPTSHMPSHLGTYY
As to conditions: protein: recombinant; tags: N-terminal GST; dsDNA, one strand shown. In a few lines:
as §1

Another experiment concerns the target ELF1 (Homo sapiens, UniProt P32519 1-619). As to conditions: protein: recombinant; tags: N-terminal GST; dsDNA, one strand shown. In a few lines:
as §1

For another experiment, the target named is T5, EHF (Homo sapiens, UniProt Q9NZC4 1-300).
T5 sequence: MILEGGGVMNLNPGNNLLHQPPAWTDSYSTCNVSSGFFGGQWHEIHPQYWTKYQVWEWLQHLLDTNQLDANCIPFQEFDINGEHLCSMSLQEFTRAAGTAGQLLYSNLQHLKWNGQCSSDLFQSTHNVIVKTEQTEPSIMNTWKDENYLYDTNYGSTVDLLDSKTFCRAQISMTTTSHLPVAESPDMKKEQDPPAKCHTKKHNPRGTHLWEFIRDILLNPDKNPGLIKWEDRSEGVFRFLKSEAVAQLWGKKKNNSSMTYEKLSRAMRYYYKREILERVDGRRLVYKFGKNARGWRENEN
As to conditions: protein: recombinant; tags: N-terminal GST; dsDNA, one strand shown. In a few lines: as §1

The target of a further experiment is SPI1 (Homo sapiens, UniProt P17947 1-270). Conditions: protein: recombinant; tags: N-terminal GST; dsDNA, one strand shown. In a few lines:
as §1

Another experiment has as its target SPIB (Homo sapiens, UniProt Q01892 1-262). As to conditions: protein: recombinant; tags: N-terminal GST; dsDNA, one strand shown. Put shortly: as §1
The target of a further experiment is T6, ELK3 (Homo sapiens, UniProt P41970 1-407).
T6 sequence: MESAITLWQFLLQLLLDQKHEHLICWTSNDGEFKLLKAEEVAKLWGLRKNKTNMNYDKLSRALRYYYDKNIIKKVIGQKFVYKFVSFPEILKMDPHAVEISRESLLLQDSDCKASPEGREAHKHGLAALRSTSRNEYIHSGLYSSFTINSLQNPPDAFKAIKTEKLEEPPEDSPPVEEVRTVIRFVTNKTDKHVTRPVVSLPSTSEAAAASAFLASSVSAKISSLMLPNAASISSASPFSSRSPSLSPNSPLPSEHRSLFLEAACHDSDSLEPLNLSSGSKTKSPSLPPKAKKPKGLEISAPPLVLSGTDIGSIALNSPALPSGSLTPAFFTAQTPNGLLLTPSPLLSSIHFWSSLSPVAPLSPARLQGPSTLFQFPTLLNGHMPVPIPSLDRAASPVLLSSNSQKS
As to conditions: protein: recombinant; tags: N-terminal GST; dsDNA, one strand shown. Put shortly:
as §1

Another experiment has as its target T7, FEV (Homo sapiens, UniProt Q99581 1-238).
T7 sequence: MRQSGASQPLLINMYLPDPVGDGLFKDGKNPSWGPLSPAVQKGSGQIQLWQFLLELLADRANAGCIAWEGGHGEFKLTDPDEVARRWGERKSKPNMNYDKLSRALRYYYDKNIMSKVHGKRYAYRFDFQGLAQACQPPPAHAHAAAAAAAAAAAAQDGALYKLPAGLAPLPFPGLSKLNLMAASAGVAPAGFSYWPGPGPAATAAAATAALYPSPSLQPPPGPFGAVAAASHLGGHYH
As to conditions: protein: recombinant; tags: N-terminal GST; dsDNA, one strand shown. In a few lines: as §1

A further experiment has as its target ETV5 (Homo sapiens, UniProt P41161 1-510). As to conditions: protein: recombinant; tags: N-terminal GST; dsDNA, one strand shown. Put shortly:
as §1

A further experiment concerns the target HSF1 (Homo sapiens, UniProt Q00613 1-529). As to conditions: protein: recombinant; tags: N-terminal GST; chain copies: 3; dsDNA, one strand shown. In a few lines: as §1
In another experiment the target is T8, SPIC (Homo sapiens, UniProt Q8N5J4 1-248).
T8 sequence: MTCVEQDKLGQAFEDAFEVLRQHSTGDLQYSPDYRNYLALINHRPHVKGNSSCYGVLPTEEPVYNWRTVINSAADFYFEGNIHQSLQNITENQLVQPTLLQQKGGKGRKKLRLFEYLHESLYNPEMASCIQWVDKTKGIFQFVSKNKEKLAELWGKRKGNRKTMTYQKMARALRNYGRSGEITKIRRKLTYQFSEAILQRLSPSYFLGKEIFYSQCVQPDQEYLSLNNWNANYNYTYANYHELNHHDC
Conditions: protein: recombinant; tags: N-terminal GST; dsDNA, one strand shown. In a few lines: as §1

A further experiment addresses ELF4 (Homo sapiens, UniProt Q99607 1-663). As to conditions: protein: recombinant; tags: N-terminal GST; dsDNA, one strand shown. In a few lines: as §1
The target in another experiment is T9, ELK4 (Homo sapiens, UniProt P28324-2 1-405).
T9 sequence: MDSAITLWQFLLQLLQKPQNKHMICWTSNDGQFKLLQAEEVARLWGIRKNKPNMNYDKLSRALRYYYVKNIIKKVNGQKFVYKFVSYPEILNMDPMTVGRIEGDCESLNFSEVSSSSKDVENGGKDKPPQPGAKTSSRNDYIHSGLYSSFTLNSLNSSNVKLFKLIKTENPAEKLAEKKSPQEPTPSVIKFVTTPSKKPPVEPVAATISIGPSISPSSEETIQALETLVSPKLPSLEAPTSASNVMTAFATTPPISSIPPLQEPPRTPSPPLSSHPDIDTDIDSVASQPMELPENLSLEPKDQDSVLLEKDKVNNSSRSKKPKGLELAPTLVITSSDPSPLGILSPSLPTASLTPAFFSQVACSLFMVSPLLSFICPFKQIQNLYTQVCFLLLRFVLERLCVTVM
As to conditions: protein: recombinant; tags: N-terminal GST; dsDNA, one strand shown. In a few lines: as §1

A further experiment concerns the target T10, ETV2 (Homo sapiens, UniProt O00321 1-342).
T10 sequence: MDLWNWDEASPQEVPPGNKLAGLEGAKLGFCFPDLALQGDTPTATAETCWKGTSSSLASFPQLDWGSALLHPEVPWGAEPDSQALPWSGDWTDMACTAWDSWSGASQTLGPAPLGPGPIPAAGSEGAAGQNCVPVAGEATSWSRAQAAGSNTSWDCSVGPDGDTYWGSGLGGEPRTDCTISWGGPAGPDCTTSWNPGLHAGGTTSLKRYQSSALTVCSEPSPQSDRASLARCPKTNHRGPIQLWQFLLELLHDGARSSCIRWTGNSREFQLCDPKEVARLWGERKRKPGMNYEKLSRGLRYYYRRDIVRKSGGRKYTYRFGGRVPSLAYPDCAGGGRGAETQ
Conditions: protein: recombinant; tags: N-terminal GST; dsDNA, one strand shown. In a few lines: as §1

A further experiment has as its target T11, ELF3 (Homo sapiens, UniProt P78545 1-371).
T11 sequence: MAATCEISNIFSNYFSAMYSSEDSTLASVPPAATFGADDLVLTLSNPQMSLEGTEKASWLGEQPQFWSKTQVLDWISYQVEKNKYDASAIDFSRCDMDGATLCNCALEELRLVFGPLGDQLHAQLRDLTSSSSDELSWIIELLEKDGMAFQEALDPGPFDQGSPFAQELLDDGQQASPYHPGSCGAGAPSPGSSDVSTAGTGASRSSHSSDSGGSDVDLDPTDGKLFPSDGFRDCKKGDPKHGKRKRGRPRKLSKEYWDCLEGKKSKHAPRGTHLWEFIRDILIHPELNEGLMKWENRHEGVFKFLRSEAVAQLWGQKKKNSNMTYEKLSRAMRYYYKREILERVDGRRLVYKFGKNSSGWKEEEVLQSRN
Conditions: protein: recombinant; tags: N-terminal GST; dsDNA, one strand shown. Put shortly: as §1

The target in the next experiment is CRX (Homo sapiens, UniProt O43186 1-299). Conditions: protein: recombinant; tags: N-terminal GST; dsDNA, one strand shown. Put shortly:
as §1

The target in a further experiment is ETV1 (Homo sapiens, UniProt P50549 1-477). Conditions: protein: recombinant; tags: N-terminal GST; dsDNA, one strand shown. In a few lines:
as §1

ETV5, sequence (P41161 whole entry): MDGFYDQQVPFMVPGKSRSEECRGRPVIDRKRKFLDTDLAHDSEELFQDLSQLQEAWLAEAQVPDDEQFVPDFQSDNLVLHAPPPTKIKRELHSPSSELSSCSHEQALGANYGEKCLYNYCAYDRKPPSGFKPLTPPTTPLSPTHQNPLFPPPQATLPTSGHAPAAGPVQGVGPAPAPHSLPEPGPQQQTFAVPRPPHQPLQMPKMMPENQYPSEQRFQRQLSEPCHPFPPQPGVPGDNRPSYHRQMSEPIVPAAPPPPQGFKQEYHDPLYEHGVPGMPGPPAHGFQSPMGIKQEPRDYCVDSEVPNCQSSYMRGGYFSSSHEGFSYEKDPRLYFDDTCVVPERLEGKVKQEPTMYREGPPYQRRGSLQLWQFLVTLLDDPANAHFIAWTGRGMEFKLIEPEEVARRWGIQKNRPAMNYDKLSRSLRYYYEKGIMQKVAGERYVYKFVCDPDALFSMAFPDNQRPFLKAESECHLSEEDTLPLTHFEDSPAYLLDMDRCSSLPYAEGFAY
ELF1, sequence (P32519 whole entry): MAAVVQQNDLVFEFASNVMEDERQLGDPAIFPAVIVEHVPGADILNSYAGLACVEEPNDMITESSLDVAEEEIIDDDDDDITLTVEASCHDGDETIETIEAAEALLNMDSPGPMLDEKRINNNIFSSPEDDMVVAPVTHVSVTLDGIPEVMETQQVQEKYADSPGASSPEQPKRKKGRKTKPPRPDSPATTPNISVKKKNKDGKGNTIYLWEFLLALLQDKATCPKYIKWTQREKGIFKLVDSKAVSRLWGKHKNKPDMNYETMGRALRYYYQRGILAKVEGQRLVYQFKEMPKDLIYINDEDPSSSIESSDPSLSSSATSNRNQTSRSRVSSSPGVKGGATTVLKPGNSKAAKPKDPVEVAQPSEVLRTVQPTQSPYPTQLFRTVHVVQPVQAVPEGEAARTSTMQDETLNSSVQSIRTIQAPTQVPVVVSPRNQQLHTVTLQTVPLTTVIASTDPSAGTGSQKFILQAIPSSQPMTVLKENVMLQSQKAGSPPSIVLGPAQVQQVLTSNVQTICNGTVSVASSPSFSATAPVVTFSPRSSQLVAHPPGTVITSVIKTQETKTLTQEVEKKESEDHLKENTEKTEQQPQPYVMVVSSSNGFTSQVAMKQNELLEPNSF
CRX, sequence (O43186 whole entry): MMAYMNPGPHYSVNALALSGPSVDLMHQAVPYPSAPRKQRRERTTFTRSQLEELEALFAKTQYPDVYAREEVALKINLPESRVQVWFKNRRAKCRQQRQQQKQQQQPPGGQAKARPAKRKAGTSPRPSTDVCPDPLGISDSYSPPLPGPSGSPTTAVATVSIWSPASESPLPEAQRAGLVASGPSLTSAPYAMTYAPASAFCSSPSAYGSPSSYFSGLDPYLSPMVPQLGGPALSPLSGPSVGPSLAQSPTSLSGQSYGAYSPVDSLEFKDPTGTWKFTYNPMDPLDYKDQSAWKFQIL
ELF4, sequence (Q99607 whole entry): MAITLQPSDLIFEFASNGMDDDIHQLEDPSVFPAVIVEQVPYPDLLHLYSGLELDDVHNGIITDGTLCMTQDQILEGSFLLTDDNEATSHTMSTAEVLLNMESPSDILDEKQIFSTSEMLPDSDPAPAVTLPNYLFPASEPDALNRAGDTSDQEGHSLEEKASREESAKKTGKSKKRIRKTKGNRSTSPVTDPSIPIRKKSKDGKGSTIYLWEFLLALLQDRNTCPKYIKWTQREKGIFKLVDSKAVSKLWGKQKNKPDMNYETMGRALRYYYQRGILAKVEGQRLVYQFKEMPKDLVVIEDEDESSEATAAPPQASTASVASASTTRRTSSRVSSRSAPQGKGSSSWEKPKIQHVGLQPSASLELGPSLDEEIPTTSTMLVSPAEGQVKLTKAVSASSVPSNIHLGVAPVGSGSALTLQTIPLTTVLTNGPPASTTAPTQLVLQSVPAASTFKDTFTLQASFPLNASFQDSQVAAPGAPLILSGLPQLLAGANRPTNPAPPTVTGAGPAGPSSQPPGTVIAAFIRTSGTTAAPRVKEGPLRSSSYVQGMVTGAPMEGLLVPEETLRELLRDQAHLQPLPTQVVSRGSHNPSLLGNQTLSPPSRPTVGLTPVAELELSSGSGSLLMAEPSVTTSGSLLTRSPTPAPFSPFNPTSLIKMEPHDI
HSF1, sequence (Q00613 whole entry): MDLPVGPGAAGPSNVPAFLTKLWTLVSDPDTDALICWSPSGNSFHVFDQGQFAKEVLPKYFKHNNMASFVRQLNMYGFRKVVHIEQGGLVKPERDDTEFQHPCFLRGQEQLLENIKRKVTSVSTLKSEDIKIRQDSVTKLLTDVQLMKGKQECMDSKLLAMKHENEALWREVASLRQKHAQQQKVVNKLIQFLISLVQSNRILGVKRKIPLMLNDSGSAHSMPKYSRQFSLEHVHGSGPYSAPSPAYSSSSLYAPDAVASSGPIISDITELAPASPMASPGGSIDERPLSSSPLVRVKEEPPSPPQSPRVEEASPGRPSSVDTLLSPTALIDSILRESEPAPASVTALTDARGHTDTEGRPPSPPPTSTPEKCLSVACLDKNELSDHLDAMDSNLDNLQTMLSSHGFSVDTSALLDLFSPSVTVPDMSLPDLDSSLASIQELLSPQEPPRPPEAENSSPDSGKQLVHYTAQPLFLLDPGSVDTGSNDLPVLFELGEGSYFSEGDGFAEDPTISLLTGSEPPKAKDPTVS
SPIB, sequence (Q01892 whole entry): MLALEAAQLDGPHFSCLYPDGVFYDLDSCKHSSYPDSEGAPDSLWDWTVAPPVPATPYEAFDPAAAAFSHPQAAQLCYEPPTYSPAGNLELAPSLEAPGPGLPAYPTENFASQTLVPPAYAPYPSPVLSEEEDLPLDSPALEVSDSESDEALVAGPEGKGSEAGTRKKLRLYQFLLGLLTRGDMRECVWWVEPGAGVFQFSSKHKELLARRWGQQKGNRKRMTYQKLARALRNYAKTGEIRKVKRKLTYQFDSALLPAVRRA
ETV1, sequence (P50549 whole entry): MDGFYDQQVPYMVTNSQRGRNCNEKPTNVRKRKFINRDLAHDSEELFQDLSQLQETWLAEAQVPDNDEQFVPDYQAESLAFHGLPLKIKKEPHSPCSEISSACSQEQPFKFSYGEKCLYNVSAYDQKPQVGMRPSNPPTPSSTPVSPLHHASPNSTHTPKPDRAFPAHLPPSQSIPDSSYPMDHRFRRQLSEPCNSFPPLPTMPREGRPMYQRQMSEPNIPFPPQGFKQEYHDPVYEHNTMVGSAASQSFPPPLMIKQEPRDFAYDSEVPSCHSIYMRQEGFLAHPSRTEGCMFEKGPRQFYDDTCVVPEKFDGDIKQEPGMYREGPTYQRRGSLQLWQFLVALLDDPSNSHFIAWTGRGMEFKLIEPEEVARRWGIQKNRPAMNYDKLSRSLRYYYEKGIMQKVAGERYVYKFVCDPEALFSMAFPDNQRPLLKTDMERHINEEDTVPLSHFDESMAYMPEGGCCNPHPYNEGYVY

Turning to AGTACT, the binding signal in the experiment with FLI1 was 1.22 fold enrichment (6-mer frequency, TF over GST control); in the experiment with ELK1, 1.41 fold enrichment (6-mer frequency, TF over GST control); with GABPA it was 1.19 fold enrichment (6-mer frequency, TF over GST control); with ERG, 1.25 fold enrichment (6-mer frequency, TF over GST control); with ELF1, 1.22 fold enrichment (6-mer frequency, TF over GST control); in the experiment with EHF, 1.27 fold enrichment (6-mer frequency, TF over GST control). Moreover, the binding signal with SPI1 was 1.25 fold enrichment (6-mer frequency, TF over GST control); in the experiment with SPIB, 1.13 fold enrichment (6-mer frequency, TF over GST control); in the experiment with ELK3, 1.44 fold enrichment (6-mer frequency, TF over GST control); in the experiment with FEV, 1.28 fold enrichment (6-mer frequency, TF over GST control); in the experiment with ETV5, 1.19 fold enrichment (6-mer frequency, TF over GST control); with HSF1, 1.03 fold enrichment (6-mer frequency, TF over GST control). The binding signal with SPIC was 1.35 fold enrichment (6-mer frequency, TF over GST control); with ELF4, 1.19 fold enrichment (6-mer frequency, TF over GST control); in the experiment with ELK4 it was 1.12 fold enrichment (6-mer frequency, TF over GST control); with ETV2, 1.11 fold enrichment (6-mer frequency, TF over GST control); with ELF3 it was 1.29 fold enrichment (6-mer frequency, TF over GST control); with CRX, 1.02 fold enrichment (6-mer frequency, TF over GST control). In the experiment with ETV1, the binding signal is 1.19 fold enrichment (6-mer frequency, TF over GST control).
